About 13,000 (27%) of roughly 48,000 compounds showed an effect of 50% or more. Some of the results follow.

Results on 70 compounds are retold here after ChEMBL document CHEMBL3988442, “University of Dundee, Small-Polar-MMV Screening Library” (2021).

The test system of this test is Wolbachia pipientis. Put plainly: Anti-Wolbachia Cell-Based Screen. The note with it: 5 µM. Further details: scale not given: in the data most compounds retested in dose-response had high values. In kind it is functional.
With `O=C(Cn1cc(I)cn1)N1CCCC1`, the “Percent Effect” value was 17.91%. Next, `COC(=O)c1ccccc1NC(=O)c1nc2ccccc2n(C)c1=O`: 2.974%. Next, `COc1cc(-c2cc(NC3CCCC3)nc3[nH]ccc23)nc(N)n1`: -4.005%; `CC(C)c1noc(CN2CCN(C(=O)c3cccc(F)c3)CC2)n1`: 101.9%; `O=S1(=O)COCCN1CCOc1ccccc1`: -11.75%. Next, `Cc1cc(C(=O)NCC2Cn3nnc(C)c3CO2)no1` (stereo not given): 3.49%. With `COCC1N(C(=O)Nc2ccccc2)[C@H]2CC[C@]1(O)CC2` (stereo not given in full), the “Percent Effect” value was 103.1%. To `Cc1cc(CN2CCN(CC3CC3)[C@@H]3CS(=O)(=O)C[C@@H]32)cc(C)c1O` belongs 22.76%. To `CC(=O)c1c(C)nn(CC(=O)N2Cc3cnc(C(C)(C)C)nc3C2)c1C` belongs -8.133%; to `CN(Cc1nc(C(F)(F)F)cs1)C(=O)CCc1ccccn1`, 104.8%. Next, `CNC(=O)c1cccc(CNC2CCSc3c(Cl)cccc32)c1` (stereo not given): -5.902%. Turning to `CN(Cc1cccs1)c1nc2c(cnn2C(C)(C)C)c(=O)[nH]1`, the “Percent Effect” value worked out at -5.539%. On to `COCc1ccccc1CNC(=O)CN1CCC2(CCOC2)C1` (stereo not given), for which the “Percent Effect” value is on record as -0.6554%. To `Cc1ccc(C)c(OCc2cc(C(=O)N(C)Cc3cnn(C)c3)no2)c1` belongs -13.61%; to `O=C(NCC1CC1)c1nc(COc2ccc3c(c2)OCO3)no1`, 5.191%; to `Cc1ccc(C(=O)N2CCC(c3nccn3C(C)C)CC2)c(=O)[nH]1`, 4.246%. To `O=C(O)CNc1cc(-c2nccnc2N2CCCC2)c2cc[nH]c2n1` belongs 94.3%; to `Cn1nnnc1SCCNC(=O)c1c[nH]nc1C1CCCCC1`, -16.51%.

Regarding `COC(=O)[C@@H]1CN(C(=O)Nc2ccccc2)CCN1C(C)=O`, the “Percent Effect” value is given as -6.785%. To `Cn1c(Cn2ccnc2)nnc1C1CCN(C(=O)c2cccnc2)CC1` belongs 92.17%; to `CC(C)OCc1ncn2c1CN(Cc1nccs1)CCC2.O=C(O)C(F)(F)F`, 19.89%. To `CS(=O)(=O)N1CCC(NCC2(N3CCOCC3)CCCCC2)CC1` belongs -12.17%; to `O=C(c1ccncc1)N1CCC(Cc2cnc3[nH]ccc3c2)CC1`, 127.1%; to `CC[C@@H](C)[C@@H](N)C(=O)Nc1cccc(-c2cnc(NCCO)nc2)c1`, 122.5%.

As to `COCCN1CCN(C(C)C(=O)Nc2ccnn2C(C)C)CC1` (stereo not given), the “Percent Effect” value is -8.101%. To `CC1CN(C)CCN1C(=O)c1ccn(-c2ccccc2)n1` (stereo not given) belongs 92.82%. Next, `COc1cccc(-n2nnc(C(=O)N3CCNC(=O)C3)c2C)c1`: 2.603%; `Clc1cc(Cl)cc(CN2CCC(NCc3ncc[nH]3)CC2)c1`: 21.36%; `CC(C)c1nccn1C1CCCN(C(=O)c2cnc[nH]2)C1` (stereo not given): -3.09%. For `N#Cc1cccc(CN2C[C@H](OCC3CCOCC3)[C@H]3COC[C@H]32)c1.O=C(O)C(F)(F)F`, the “Percent Effect” value is -3.694%. Next, `CC(=O)N1CCC(C(=O)Nc2nnc(C(F)(F)F)[nH]2)CC1`: -2.768%; `Cc1ccc(CN(CCCN(C)C)Cc2cnc(N(C)C)nc2)o1.O=C(O)CC(O)(CC(=O)O)C(=O)O`: 115.6%.

With `CN(CCNC(=O)N1CCN(Cc2ccon2)CC1)C1CCCC1`, the “Percent Effect” value was -5.523%. As to `Cc1ccc(N2CCO[C@@H]3CN(Cc4cccc(C)n4)CC[C@@H]3C2)nn1`, the “Percent Effect” value amounted to 0.9995%.

With `CCC(NCc1ccccc1C)c1ccccc1OCC(=O)NC` (stereo not given), the “Percent Effect” value is given as -1.01%. For the compound `Cn1ncc2c(=O)[nH]c(CN3CCCC3Cc3ccccc3)nc21` (stereo not given), the “Percent Effect” value is recorded as -2.22%. On to `Cc1nc(CCN)cc(N2CCCN(C(=O)c3ccco3)CC2)n1`, for which the “Percent Effect” value is recorded as -5.504%. For `Cc1cc(NCc2nnc3n2CCCCC3)n2nc(C)c(C)c2n1`, the “Percent Effect” value is on record as -13.55%. To `CC(C)(C)NC(=O)COc1ccc(Oc2ccccn2)cc1` belongs -9.446%.

As for `CC(=O)N(Cc1ncc(C)o1)C1CCN(CCNC2CCCCC2)C1` (stereo not given), the “Percent Effect” value is given as -4.891%. To `CSc1ccc(NCc2csc(CS(C)(=O)=O)n2)cc1F` belongs 19.87%; to `Cc1nc(C2CCCN2C(=O)COCc2ccccc2)no1` (stereo not given), 102.7%. Next, `NC(=O)NC(=O)Cn1ccc2sccc2c1=O`: -7.139%; `CC(Cc1ccc2c(c1)OCO2)c1cn(CCN2CCCC2)nn1` (stereo not given): 21.75%. To `CC(C)(C)c1cc(NC(=O)CN2CCC(N3CCNC3=O)CC2)on1` belongs 95.17%; to `Cc1cnc(C(=O)N[C@H]2CN(CCS(C)(=O)=O)C[C@@H]2C2CC2)cn1`, 4.986%.

For `Cc1c[nH]nc1C1CCCN1Cc1ncc[nH]1.O=CO` (stereo not given), the “Percent Effect” value is on record as 85.61%. As to `CC(O)CN(Cc1cccc(C(=O)N(C)C)c1)c1ccccc1` (stereo not given), the “Percent Effect” value is given as 9.156%. Turning to `C[C@@H]1CN(c2ccc(Cl)cn2)C[C@]1(C)O`, the “Percent Effect” value was 110.4%. Next, `Cc1cccc(C(C(=O)N2CC(c3ccccn3)C2)N(C)C)c1` (stereo not given): -0.3127%; `COc1ccc(CNC(=O)NC2CCN(CC(F)F)CC2)cc1C`: 8.282%; `CCn1c(CN(C)C)nnc1C1CCN(Cc2ccccn2)CC1`: 2.831%. Turning to `COCCCN(C)S(=O)(=O)c1ccc(Cl)cc1C#N`, the “Percent Effect” value was -9.182%.

On to `CN(C)C(=O)COc1ccccc1CN1CCOC2(CCCC2)C1`, for which the “Percent Effect” value amounted to 35.78%. To `O[C@@H]1C[C@H]2CN(Cc3ccsc3)[C@@H](Cc3ccccc3)CN2C1` belongs 108.5%; to `NCCC(=O)N1CCC2(CC1)CN(C(=O)c1ccc(Cl)cc1)CCO2`, 94.29%. Next, `CC(C)c1nccn1C1CCCN(C(=O)c2cn3cccnc3n2)C1` (stereo not given): 106.5%.

`O=C(CCN1CCNCC1)N1CCC2(CC1)c1ccccc1CC2O` (stereo not given): the “Percent Effect” value is recorded as 4.718%. On to `O=C(CN1C[C@H]2C[C@H](OCc3ccccc3)C[C@H]2C1)N1CCOCC1`, for which the “Percent Effect” value turned out to be 120.8%.

As to `C[C@@H]1CN(S(=O)(=O)N2CCCC2)CC[C@@]1(O)C1CCOCC1`, the “Percent Effect” value is reported as -9.489%. As to `Cc1cc(C(=O)N2CCCCC2C)ccc1NCC(=O)N1CCOCC1` (stereo not given), the “Percent Effect” value is -5.879%. For the compound `CC(C)(C)c1cc(CN2CC[C@@H](NC(=O)c3cccnc3)[C@H](O)C2)n[nH]1`, the “Percent Effect” value is given as -14.75%.

Regarding `CCOCC1CN(S(=O)(=O)c2cccc(C)c2)Cc2nccn2C1` (stereo not given), the “Percent Effect” value is reported as 102.9%. To `Cc1nn(C)c(C)c1NC(=O)CN1CCN(c2nccs2)C(C)C1` (stereo not given) belongs 107.6%. As to `COCC1CN(C(=O)c2ccc(C)o2)Cc2nccn2C1` (stereo not given), the “Percent Effect” value is listed as -22.35%. Next, `CNc1nccnc1C1CN(Cc2ccc(OCC(=O)O)cc2)CCO1` (stereo not given): 142.7%; `CCCOCCn1ncc(N2CCCC2)cc1=O`: 0.2704%; `CCCNC(=O)C(C)n1nc(-c2ccc(C)o2)cc(N)c1=O` (stereo not given): 87.57%. Next, `CC(NC(=O)c1cccc[n+]1[O-])C1CC1` (stereo not given): -12.99%; `CCn1cnnc1CNC(=O)N(C)Cc1ccc2c(c1)OCO2`: 127.8%.
